CYP2C9 inh: inhibitors of human CYP2C9; CYP2C9 Supersomes, luciferin-H conversion, luminescence; inhibition, % at 5 µM; actives 20% (n = 96,000);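 active means blocking of liver enzyme CYP2C9 beyond about 50% at 5 µM, limit read from the data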
Target sequence (P11712 whole entry, looked up): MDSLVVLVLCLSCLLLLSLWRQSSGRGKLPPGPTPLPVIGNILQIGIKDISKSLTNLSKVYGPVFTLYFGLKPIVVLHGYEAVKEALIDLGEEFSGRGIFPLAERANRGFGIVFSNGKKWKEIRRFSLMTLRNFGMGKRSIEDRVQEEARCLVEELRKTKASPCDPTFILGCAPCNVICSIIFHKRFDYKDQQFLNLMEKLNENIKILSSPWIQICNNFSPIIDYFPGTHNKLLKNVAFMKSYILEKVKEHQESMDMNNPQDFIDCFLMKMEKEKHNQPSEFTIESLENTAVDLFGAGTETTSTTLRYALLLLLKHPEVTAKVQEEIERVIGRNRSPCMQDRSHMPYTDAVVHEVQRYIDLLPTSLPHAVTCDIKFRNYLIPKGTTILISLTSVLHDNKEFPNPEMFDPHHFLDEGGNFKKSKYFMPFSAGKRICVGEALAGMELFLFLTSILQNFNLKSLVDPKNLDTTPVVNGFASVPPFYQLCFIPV
CYP2C19 inhib: blocks human cytochrome P450 2C19. P33261. CYP2C19 Supersomes, luciferin-H EGE luminescence, 30 min. inhibition, % at 5 µM. actives 21% (n = 96,000);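 active means CYP2C19 inhibition above a set limit at 5 µM in the primary screen, cut at about 50% in these data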
Pyk2 oligo antag: Pyk2 (human) oligomerization antagonism; actives 0.83% (n = 99,000); Q14289; Q293 cells, Pyk2 FERM NanoBiT luminescence; hits give low values; z-score (the deposit names both 25 µM and 10 µM);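 active means Z-score of -3 or lower, scaled per plate to the spread of control and sample wells; inactive means z-score above -3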;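 further: negative z-score means lost luminescence so less FERM oligomerization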
CYP2C19 act: activators of human cytochrome P450 2C19; recombinant CYP2C19, luciferin-H EGE luminescence; hits give high values; 0 = fully inhibited enzyme, 1 = untreated enzyme; P33261; activation factor at 5 µM; 96,000 tested, under 10 active;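 active means activation factor of at least 2 at 5 µM in the primary screen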
CYP2C9 activ: activators of human CYP2C9. P11712. actives 1.4% (n = 96,000). activation factor at 5 µM. recombinant CYP2C9, luciferin-H conversion, luminescence; hits give high values; factor 1 = untreated enzyme, 0 = blocked;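 active means activation factor of 2 or more for CYP2C9 at a 5 µM dose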
A number is an active result. Sampled rows, rich in hits. Any-hit rate of the full collection: about 28%.

What do the screens show for `Cc1ccc(NC(=O)CN(c2cc(C)cc(C)c2)S(=O)(=O)c2c(C)noc2C)nc1`?
CYP2C9 inh: 72; CYP2C19 inhib: inactive; CYP2C19 act: inactive; CYP2C9 activ: inactive

Results for CCCCN1CN(S(=O)(=O)c2cccs2)c2nc3ccccc3nc21 ?
CYP2C9 inh: inactive; CYP2C19 inhib: inactive; CYP2C19 act: inactive; CYP2C9 activ: inactive

Results for Cc1ccc(-c2csc(C3C(N)=NC(S)=C(C#N)C34CCCCC4)n2)cc1 (stereo not drawn) ?
CYP2C9 inh: 88.6; CYP2C19 inhib: inactive; Pyk2 oligo antag: inactive; CYP2C19 act: inactive; CYP2C9 activ: inactive

What do the screens show for `O=C(Nc1ccccc1)c1nnn(Cc2ccccc2)c1NC(=O)C(F)(F)F`?
CYP2C9 inh: 86; CYP2C19 inhib: 57; Pyk2 oligo antag: inactive; CYP2C19 act: inactive; CYP2C9 activ: inactive

What do the screens show for `CSc1nc(Oc2ccc(=O)n(C)n2)nc(N(C)C)n1`?
CYP2C9 inh: inactive; CYP2C19 inhib: inactive; Pyk2 oligo antag: inactive; CYP2C19 act: inactive; CYP2C9 activ: inactive

What do the screens show for `Cc1cc2nnc(SCC(=O)OC(C)C)n2c2ccccc12`?
CYP2C9 inh: inactive; CYP2C19 inhib: inactive; Pyk2 oligo antag: inactive; CYP2C19 act: inactive; CYP2C9 activ: 2.6

What do the screens show for `COC(=O)c1ccc(OCCOc2ccc(C(=O)OC)cc2)cc1`?
CYP2C9 inh: inactive; CYP2C19 inhib: inactive; Pyk2 oligo antag: inactive; CYP2C19 act: inactive; CYP2C9 activ: inactive

What do the screens show for `Cc1cc(S(=O)(=O)NCc2ccco2)c(C)s1`?
CYP2C9 inh: inactive; CYP2C19 inhib: inactive; Pyk2 oligo antag: inactive; CYP2C19 act: inactive; CYP2C9 activ: inactive

How did Cc1cccc(OCC2=N/C(=C\N(C)C)C(=O)O2)c1 do in these assays?
CYP2C9 inh: inactive; CYP2C19 inhib: 67; Pyk2 oligo antag: inactive; CYP2C19 act: inactive; CYP2C9 activ: inactive

What do the screens show for `COC(=O)NCc1ccc2c(c1)OCO2`?
CYP2C9 inh: inactive; CYP2C19 inhib: inactive; Pyk2 oligo antag: inactive; CYP2C19 act: inactive; CYP2C9 activ: inactive

Results for O=C(Nc1ccccn1)c1onc2c1CCCC2 ?
Pyk2 oligo antag: inactive

What do the screens show for `Cc1ccsc1C1Nc2ccc3ncccc3c2C2=C1C(=O)CC(C)(C)C2` (stereo not drawn)?
CYP2C9 inh: 80; CYP2C19 inhib: 98; Pyk2 oligo antag: inactive; CYP2C19 act: inactive; CYP2C9 activ: inactive

How did CC(=O)Nc1c2c(nn1-c1ccc(C)cc1C)CSC2 do in these assays?
CYP2C9 inh: inactive; CYP2C19 inhib: inactive; Pyk2 oligo antag: inactive; CYP2C19 act: inactive; CYP2C9 activ: inactive

How did Cc1ccccc1NS(=O)(=O)c1ccc(C)c(C(N)=O)c1 do in these assays?
CYP2C9 inh: inactive; CYP2C19 inhib: 90; Pyk2 oligo antag: inactive; CYP2C19 act: inactive; CYP2C9 activ: inactive

Results for O=C(Cc1ccc(Cl)cc1)NCCS(=O)c1ccc(Cl)cc1 (stereo not drawn) ?
CYP2C9 inh: inactive; CYP2C19 inhib: inactive; Pyk2 oligo antag: inactive; CYP2C19 act: inactive; CYP2C9 activ: inactive

Results for Oc1c(Cl)cc(Cl)cc1C(C#Cc1ccccc1)N1CCOCC1 (stereo not drawn) ?
CYP2C9 inh: 67; CYP2C19 inhib: inactive; Pyk2 oligo antag: inactive; CYP2C19 act: inactive; CYP2C9 activ: inactive

Results for COC(=O)Nc1ccc(S(=O)(=O)Nc2ccc(O)cc2)cc1 ?
Pyk2 oligo antag: inactive

Results for O=C(Nc1cccnc1)C1(c2ccc(Cl)cc2)CCCC1 ?
CYP2C9 inh: inactive; CYP2C19 inhib: 81; Pyk2 oligo antag: inactive; CYP2C19 act: inactive; CYP2C9 activ: inactive

How did CCOc1ccc(S(=O)(=O)N2CCc3ccccc3C2)cc1 do in these assays?
CYP2C9 inh: inactive; CYP2C19 inhib: inactive; Pyk2 oligo antag: inactive; CYP2C19 act: inactive; CYP2C9 activ: inactive

Results for CCCN1CCN(c2nc3c([nH]2)c(=N)ncn3CC(O)CO)CC1 (stereo not drawn) ?
CYP2C9 inh: inactive; CYP2C19 inhib: inactive; Pyk2 oligo antag: inactive; CYP2C19 act: inactive; CYP2C9 activ: inactive

Results for CC12CCC(C(=O)O)(c3nc(C#N)c(C#N)nc31)C2(C)C (stereo not drawn) ?
CYP2C9 inh: inactive; CYP2C19 inhib: inactive; Pyk2 oligo antag: inactive; CYP2C19 act: inactive; CYP2C9 activ: inactive

Results for O=C(OCc1cnc(Cl)s1)c1cccc(Cl)c1Cl ?
CYP2C9 inh: inactive; CYP2C19 inhib: 92; Pyk2 oligo antag: inactive; CYP2C19 act: inactive; CYP2C9 activ: inactive

Results for O=C1Nc2ccc(Br)cc2C1=Nc1ccc(-c2nnc3n2CCCCC3)cc1 ?
CYP2C9 inh: inactive; CYP2C19 inhib: inactive; CYP2C19 act: inactive; CYP2C9 activ: inactive

Assay outcomes (PubChem)
